# TDP43 rescue – rescues yeast growth from TDP-43 toxicity; TDP-43 expressing yeast growth rescue, BacTiter-Glo, 24 h; Potency, µM (top dose mostly 46.1 µM), hits mostly activators; hit rate 1.8% among 410,000; AID 652104; also: nearly all actives have a fitted effect of over 50% in size
#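 Growth rescue of TDP-43-toxic yeast measured as ATP luminescence (BacTiter-Glo). Cells grown to mid-log in raffinose, induced in galactose at OD600=0.02, exposed to compound 24 hr at 30 deg C.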
# aSyn rescue – alpha-synuclein toxicity inhibition in yeast. Potency, µM (highest dose often 46.1 µM), most hits filed as activators. hit rate 0.14% among 370,000. AID 652106. Yeast expressing alpha-synuclein, growth rescue, BacTiter-Glo, 24 h; also: nearly all actives have a fitted effect of over 65% in size
#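 Screening used galactose-induced yeast with toxic alpha-synuclein levels, exposed to compound for 24 hr at 30 deg C. Cell growth, read with BacTiter-Glo luminescence, gave the measured signal.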
# Abeta rescue – A-beta toxicity reversal in yeast; yeast expressing A-beta42, growth rescue, OD600, 48 h; response scale: 0% DMSO, 100% iron-clioquinol control; Potency, µM (top dose mostly 46.1 µM), usual class: activators; hit rate 0.063% among 410,000; also: nearly all actives have a fitted effect of over 55% in size
#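 Yeast growth medium received pinned compounds, then yeast cells expressing toxic A-beta were added; plates incubated at 30 C for 48 hr. Growth read as absorbance at 600 nm, normalized to DMSO and equimolar FeCl3 plus clioquinol controls.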
# FUS yeast rescue – suppressors of FUS proteinopathy in yeast; Potency, µM (top dose mostly 76.6 µM), hits mostly activators; S. cerevisiae FUS-expressing, growth rescue, OD600, 24 h; hit rate 0.24% among 390,000; AID 1347120; also: nearly all actives have a fitted effect of over 55% in size
#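 Absorbance at 600 nm, taken 24hr after compound addition, measured rescue of FUS-yeast growth at 30C. Induction used 2% galactose with seeding at OD 0.005. Controls: CP55940 from 92uM final, DMSO only.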
# A number is an active result; . = inactive; ? = inconclusive; / = no result shown. Sampled rows, rich in hits. Any-hit rate of the full collection: about 2.1%. Calls follow the shape of the dose curve; as a rule, active = well fitted curve in the direction sought with a large enough effect; inconclusive = small, poorly fitted or top-dose-only effect, or another doubt; inactive = no such curve, though single readings can be large; an effect the other way counts as inactive or inconclusive.
SMILES,TDP43 rescue,aSyn rescue,Abeta rescue,FUS yeast rescue
CN(C(=O)CCn1nnc(-c2cccs2)n1)C1CCCCC1,/,/,/,.
O=C(Nc1ccc(OCc2ccccc2Cl)cc1)c1cccnc1,16µM,.,.,.
Cc1ccc(N(Cc2cccs2)C(=O)c2ccccc2Cl)cc1,.,/,.,.
O=C(c1ccc(N2CCN(C(=O)c3ccccc3Br)CC2)cc1)c1cccc(F)c1,14µM,.,.,.
Cc1cc(SCC(=O)N(C)C2CCCCC2)nc2ccccc12,17.8µM,.,.,.
Oc1ccccc1N=Nc1ccccc1O,?,12.6µM,?,.
CCCCC(=O)OC1=C(C(=O)c2ccccc2)N(CC)S(=O)(=O)c2ccccc21,15.8µM,/,.,.
O=C(Nc1ccccc1Cl)c1cc(C2CCCN(C(=O)C3CCCCC3)C2)on1 (stereo unspecified),16µM,.,.,.
COc1cc(-c2cc3nc(NCCOc4ccccc4)ccn3n2)cc(OC)c1OC,32µM,.,.,?
Cn1c(N)c(C(C[N+](=O)[O-])c2c(F)cccc2Cl)c(=O)n(C)c1=O (stereo unspecified),11µM,.,.,.
O=C(Nc1ccc(Oc2ccccc2)cc1)C1CC1,5.6µM,.,.,.
COc1cc(C(=O)Nc2ccc(Cl)c(C(F)(F)F)c2)cc(OC)c1OC,18µM,?,.,.
O=C(OCc1cn(Cc2cccc(F)c2)nn1)N1CCCCC1,/,/,/,.
COc1cccc(CNC(=O)c2c(C)nn(-c3cccc(C)c3)c2-n2cccc2)c1,35µM,/,.,.
COc1cccc(CNC(=O)c2cc(-c3cccc(OC)c3)n[nH]2)c1,20µM,/,.,.
COc1ccc(/C=C2\CC3(OC(=O)c4cccc(F)c4)CCCN2C3)cc1 (stereo unspecified),/,/,/,.
c1ccc(-n2ncc3c(NCC4CCCO4)ncnc32)cc1 (stereo unspecified),.,.,.,.
CN(C)[C@H]1CCN(c2ccc3c(c2)O[C@H]2CCN(C2)S3(=O)=O)C1,/,/,/,.
COc1cc(/C=N/NC(=S)NC2CC3CCC2C3)ccc1O (stereo unspecified),22µM,.,11µM,.
COC(=O)C1=C(C)N(c2ccc(C(=O)OC)cc2)C(=O)C1,.,.,.,.
CCCCCCCCN1C(=O)[C@H](CC(=O)NCCCN2CCCC2=O)C[C@@]2(C(=O)OC)CC(C)(C)CC=C12,35µM,.,.,?
COc1cc2c(NC3CCN(C(C)C)CC3)nc(N3CCCN(C)CC3)nc2cc1OCCOCCN(C)C,/,.,/,/
Cc1ccc(Cl)cc1N1CCN(C(=O)c2ccc3nc(N4CCC(C)CC4)sc3c2)CC1,.,/,.,?
CC(=O)/C=C1\C(=O)N(C)c2ccccc21,/,.,/,/
CC1(Cc2cccc(C(F)(F)F)c2)C(=O)Nc2c(Cl)cccc21 (stereo unspecified),.,22µM,.,.
SMILES,TDP43 rescue,aSyn rescue,Abeta rescue,FUS yeast rescue
Cc1nc(-c2ccccc2)sc1C(=O)Nc1ccccc1F,13µM,.,.,.
CCOC(=O)c1nc(NCCc2ccccc2)sc1C,13µM,.,.,.
O=C(NC1CCCCC1)c1ccc(-c2cn[nH]c2)c2ccoc12,22µM,.,.,.
Cc1ccc(C)c(NC(=O)c2nc(-c3ccccc3)n(-c3ccccc3)n2)c1,17.8µM,.,.,?
O=C(N/N=C/c1cc(Br)ccc1O)c1ccccc1Cl,14µM,10µM,.,.
COC(=O)c1cc(NC(=O)CC2C(=O)OCCN2Cc2ccccc2)cc(C(=O)OC)c1 (stereo unspecified),?,/,.,.
COC(=O)[C@]12CCCCC=C1N(Cc1ccc3c(c1)OCO3)C(=O)[C@H](CC(=O)NCc1cccc(C(F)(F)F)c1)C2,.,.,.,.
COc1ccccc1OCCCCn1c(C2CC(=O)N(c3ccccc3Cl)C2)nc2ccccc21 (stereo unspecified),.,/,.,.
COC(=O)[C@@]12C[C@@H](CC(=O)NCCCN3CCCC3=O)C(=O)N(Cc3ccccc3)C1=CCC(C)(C)C2,?,.,.,.
O=C(c1ccco1)N1CCC(Oc2cccnc2)CC1,/,/,/,.
CCCCN(C(=O)CSc1nn(-c2ccc(F)cc2)c(=S)s1)c1c(N)n(CCCC)c(=O)[nH]c1=O,.,.,.,7.08µM
O=C(CSCc1cccc(Br)c1)N/N=C/c1ccc2c(c1)OCO2,?,.,?,.
COc1ccc(NC(=O)/C=C\C(=O)N(c2ccc(C(C)C)cc2)C(C(=O)NCc2ccco2)c2ccc(C)cc2)cc1 (stereo unspecified),.,/,.,4.5µM
CN1CCN(C(=O)/C=C/c2ccc([N+](=O)[O-])o2)CC1,.,.,.,.
Cc1ccc(-c2ccc(=O)n(Cc3cccc(Br)c3)n2)cc1,.,22µM,.,?
COc1ccc(CCNC(=O)Cn2c(=O)n(-c3ccc(F)cc3)c(=O)c3sccc32)cc1OC,.,0.56µM,.,.
CC(=O)Nc1ccc(C2=CC(=O)C[C@H](c3ccc4c(c3)OCO4)C2)cc1,22µM,.,.,.
Cc1ccc(OCc2nnc(SCC(=O)c3ccc4ccccc4c3)n2-c2ccc(Cl)cc2)cc1,/,/,/,.
Cc1nn(Cc2cccc(C(=O)Nc3ccn(Cc4c(F)c(F)cc(F)c4F)n3)c2)c(C)c1[N+](=O)[O-],.,.,.,.
CC(=O)C(C)Oc1ccc2c3c(c(=O)oc2c1C)CCCC3 (stereo unspecified),20µM,.,.,.
CNC(=O)[C@@H](NC(=O)[C@H](CC(C)C)[C@H](O)C(=O)NO)C(C)(C)C,/,/,/,.
Cn1cnc([N+](=O)[O-])c1S(=O)(=O)Oc1cccc2ccccc12,?,.,.,.
Cc1ccc(CNCc2cccn2-c2nnc(N3CCCC3)s2)cc1,?,.,.,.
CN1C(=O)c2cc(NC(=O)C3CCCCC3)ccc2OC[C@H]2O[C@@H](CC(=O)NC3CCCC3)CC[C@H]21,/,/,/,.
Cc1cccc(CSCCNC(=O)COc2ccc(Cl)cc2)c1,?,.,.,.
SMILES,TDP43 rescue,aSyn rescue,Abeta rescue,FUS yeast rescue
Cc1ccc(NCc2cccn2-c2nnc(N3CCC(C(=O)NCCC(C)C)CC3)s2)cc1,.,/,.,?
CCOC(=O)C1CCN(S(=O)(=O)c2ccc(Br)c(OCC)c2)CC1,.,.,.,5.62µM
CC(c1ccccc1)n1c(-c2ccccc2)n[nH]c1=S (stereo unspecified),/,.,/,/
CCc1ccc(C(=O)Nc2cccc(-c3nc4cc(C(C)C)ccc4o3)c2)cc1,.,.,.,.
COc1ccc(CCn2nnnc2C2(c3ccc(C)cc3)CC2)cc1,/,.,/,/
O=C(CCCc1ccccc1)Nc1ccccc1[N+](=O)[O-],11µM,.,.,.
COc1ccccc1OCC(=O)NNC(=S)NC(=O)c1ccco1,.,?,7.9µM,.
CC1CCC(C(=O)NC(C(=O)OCC(=O)c2ccc(Br)cc2)C(C)C)CC1 (stereo unspecified),.,/,.,.
CC(=O)Oc1ccc2nc(/C=C/c3ccccc3)oc(=O)c2c1,3.5µM,.,.,.
CCOC(=O)c1ccc2[nH]c3c(c2c1)CCCC3C(=O)OCC (stereo unspecified),?,.,.,.
O=C(c1cc(-c2cccs2)on1)N1CCN(c2ccc(F)cc2)CC1,.,.,.,.
Cc1ccc(C)c(OCC(=O)NC2CCCCCC2)c1,11µM,.,.,.

# Bioassay records as filed in PubChem BioAssay.
